Screening results (PubChem)
Compounds with a hit are over-represented: about 27% of the library has one in this group of screens.
CYP2C9 inh: blocks human cytochrome P450 2C9; inhibition, % at 5 µM; P11712; 96,000 compounds, 20% hits; AID 777; CYP2C9 Supersomes, luciferin-H conversion, luminescence;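 active = blocking of liver enzyme CYP2C9 beyond about 50% at 5 µM, limit read from the data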
CYP2C9 activ: increases human cytochrome P450 2C9 activity. recombinant CYP2C9, luciferin-H conversion, luminescence; stronger effect = higher value; factor 1 = untreated enzyme, 0 = blocked. activation factor at 5 µM. 96,000 compounds, 1.4% hits. AID 1024;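 active = activation factor of 2 or more for CYP2C9 at a 5 µM dose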;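 also: 0 = sulfaphenazole-blocked wells and 1 = vehicle-only wells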
sEH act: soluble epoxide hydrolase (human) activation; P34913; purified human sEH enzymatic activity, activator screen; activation, % at 2 µM; 91,000 compounds, 0.04% hits; AID 717; in the data active = activation above about 37%
Target sequence (P34913 whole entry, looked up): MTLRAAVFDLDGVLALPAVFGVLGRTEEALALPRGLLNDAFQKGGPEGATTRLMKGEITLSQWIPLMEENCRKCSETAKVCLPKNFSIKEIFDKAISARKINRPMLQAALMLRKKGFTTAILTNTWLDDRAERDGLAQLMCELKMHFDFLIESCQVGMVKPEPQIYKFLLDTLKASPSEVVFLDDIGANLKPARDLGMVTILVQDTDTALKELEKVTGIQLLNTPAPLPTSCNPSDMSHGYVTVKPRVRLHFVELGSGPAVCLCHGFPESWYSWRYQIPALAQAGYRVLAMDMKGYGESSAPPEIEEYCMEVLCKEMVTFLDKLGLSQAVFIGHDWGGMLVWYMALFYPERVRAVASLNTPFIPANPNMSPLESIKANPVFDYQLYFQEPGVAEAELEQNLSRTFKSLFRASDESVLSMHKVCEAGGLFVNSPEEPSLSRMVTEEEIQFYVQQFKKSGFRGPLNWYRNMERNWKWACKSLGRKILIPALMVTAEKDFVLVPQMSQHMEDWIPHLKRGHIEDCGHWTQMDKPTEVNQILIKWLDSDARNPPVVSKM
sEH inh: blocks human soluble epoxide hydrolase activity; P34913; recombinant human sEH enzymatic activity assay; inhibition, % at 2 µM; 91,000 compounds, 0.34% hits; AID 707; in the data active = inhibition above about 80%
CYP2C19 act: activators of human cytochrome P450 2C19; P33261; recombinant CYP2C19, luciferin-H EGE luminescence; stronger effect = higher value; 0 = fully inhibited enzyme, 1 = untreated enzyme; activation factor at 5 µM; 96,000 tested, under 10 active; AID 1025;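 active = activation factor of at least 2 at 5 µM in the primary screen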;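 also: 0 = wells with 2.5 mM tranylcypromine and 1 = vehicle-only wells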
CYP2C19 inhib: inhibitors of human CYP2C19; CYP2C19 Supersomes, luciferin-H EGE luminescence, 30 min; inhibition, % at 5 µM; 96,000 compounds, 21% hits;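 active = CYP2C19 inhibition above a set limit at 5 µM in the primary screen, cut at about 50% in these data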;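 also: plate controls were negative control wells for no effect and 2.5 mM tranylcypromine positive control for full effect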
* = called active by the depositor; . = no result given.

SMILES	CYP2C9 inh	CYP2C9 activ	sEH act	sEH inh	CYP2C19 act	CYP2C19 inhib
O=C(Nc1ccc(F)cc1)c1cccc2c1C(=O)N(Cc1ccccn1)C2	34	0.7	-5	8	0.9	14
COc1ccc(-c2c/c(=N\c3nc(-c4ccccc4)c(C)s3)c3ccccc3o2)cc1O	93*	0.1	8	-8	0.7	28
CCc1ccc(NC(=O)c2noc3c2CCc2ccccc2-3)cc1	-112	2.1*	16	-17	1	4
Cc1ccc(CNC(=O)c2cnc(-c3ccccn3)nc2C(F)(F)F)cc1	44	0.6	-6	6	0.8	18
c1ccc(Cn2nnnc2C(c2ccccc2)N2CCN(c3nc4ccccc4s3)CC2)cc1 (stereo unspecified)	65*	0.4	-10	10	0.4	58*
c1ccc2c(c1)nc(N1CCOCC1)c1nncn12	15	0.8	7	-10	1	2
CCOc1ccc(C2=Nn3cnnc3SC2)cc1	27	0.7	-11	12	0	95*
COc1cc(S(=O)(=O)NCc2cccnc2)c(OC)cc1Br	12	0.9	20	-19	0.9	14
CC(OC(=O)c1ccncc1)C(=O)Nc1cccc(Cl)c1 (stereo unspecified)	63*	0.4	-2	-1	0.3	75*
COC(=O)c1sc(S(=O)(=O)NCc2cccs2)c(C(=O)OC)c1C	82*	0.2	-3	6	0.1	89*
COc1ccc(C2=Nn3c(nnc3-c3ccco3)SC2)cc1	64*	0.4	-5	4	0.4	56*
CC(C)(C)C(=O)NC(=S)Nc1ccccc1C(=O)Nc1ccccc1	-4	1	8	-6	0.8	18
CCS(=O)(=O)c1ccc2c(c1)N(S(C)(=O)=O)CC(C(=O)NCc1ccccc1OC)O2 (stereo unspecified)	62*	0.4	-8	8	0.8	17
Cc1ccc(NC(=O)CSc2nnc(Cc3cccn3C)n2-c2ccc(F)cc2)cc1	13	0.9	-34	34	0.9	5
O=C(c1ccc(Nc2cccc(C(F)(F)F)c2)nc1)N1CCCC1	66*	0.3	.	.	0.4	60*
Nc1c(NC2CCCCC2)c2ccccc2oc1=O	17	0.8	7	-2	0.7	35
FC(F)(F)C(Oc1nc(Nc2ccc(Cl)cc2)nc(N2CCOCC2)n1)C(F)(F)F	.	.	13	-7	.	.
CCC(=O)n1nc(-c2cccnc2)nc1NCc1ccc(OC)cc1	61*	0.4	10	-12	0.3	73*
CCOC(=O)c1[nH]c2c(c1C)C(=O)CC(c1ccc(OC)c(OC)c1)C2 (stereo unspecified)	81*	0.2	7	-5	0.8	22
CC1(C)CC(=O)C2=C(C1)OC(N)=C(C#N)C2C#Cc1ccccc1 (stereo unspecified)	69*	0.3	-4	4	0.8	15
O=C(CSc1ncn[nH]1)N1CCN(S(=O)(=O)c2ccc(Cl)cc2)CC1	45	0.5	18	-16	0.5	45
CC(C)CCNC(=O)c1cccc(Cl)c1	28	0.7	-56	56	0.4	58*
CCn1cc(Br)c(C(=O)Nc2ccc(F)c(Cl)c2)n1	75*	0.3	.	.	0.1	92*
O=C(Oc1oc(-c2ccco2)nc1C=Nc1ccc(Cl)cc1)c1ccco1	10	0.9	8	-7	1.1	-6
CCOc1ccc(-c2nnn(CC(=O)NCc3cccs3)n2)cc1	8	0.9	4	-6	0.6	44
O=[N+]([O-])c1cc(C(F)(F)F)ccc1Sc1nccn1Cc1ccccc1	47	0.5	-8	10	0.6	45
O=C(NC1CC1)c1c[nH]c2ccc(S(=O)(=O)Nc3cccc(C(F)(F)F)c3)cc2c1=O	54*	0.5	-3	0	0.8	15
COC(=O)c1c(N)c(C#N)c2n1CCCCC2	6	0.9	23	-25	0.2	76*
CSc1nc2ccc(S(=O)(=O)N(C)C)cc2s1	31	0.7	6	-8	0.1	86*
COc1ccccc1NC(=O)CSc1nnc(C)n1CCc1ccccc1	53*	0.5	-2	2	0.6	41
